Assay outcomes (PubChem)
This is a sample that favours compounds with a hit; in the whole collection about 3.5% have one here.
MITF inh: MITF inhibitors, primary screen, biochemical, AlphaScreen, human; Microphthalmia-associated transcription factor (Homo sapiens), O75030; AlphaScreen MITF homodimerization, bead proximity signal; inhibition, % at 2.6 µM; actives 0.91% (n = 650,000); AID 1259374, 2018; in the data active = inhibition above about 50%;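 also: 0% = vehicle wells with protein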
Target sequence (O75030 whole entry, looked up): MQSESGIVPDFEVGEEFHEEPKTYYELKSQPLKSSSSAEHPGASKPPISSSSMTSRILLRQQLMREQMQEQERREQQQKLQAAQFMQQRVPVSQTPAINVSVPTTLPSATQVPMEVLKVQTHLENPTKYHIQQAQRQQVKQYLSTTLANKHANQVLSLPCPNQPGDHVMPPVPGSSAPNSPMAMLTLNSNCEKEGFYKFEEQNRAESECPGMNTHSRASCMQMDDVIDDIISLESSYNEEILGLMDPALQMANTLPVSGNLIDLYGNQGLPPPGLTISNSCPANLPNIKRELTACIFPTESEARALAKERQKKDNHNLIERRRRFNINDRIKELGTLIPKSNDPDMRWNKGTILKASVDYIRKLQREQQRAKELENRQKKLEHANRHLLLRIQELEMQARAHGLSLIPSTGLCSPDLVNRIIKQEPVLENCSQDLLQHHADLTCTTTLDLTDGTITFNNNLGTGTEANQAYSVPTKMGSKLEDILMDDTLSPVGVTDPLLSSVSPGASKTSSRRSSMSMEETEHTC
FBW7 act: FBW7 E3 ligase activators, primary screen, biochemical, AlphaScreen, human. normalized activity (activation), % at 26.1 µM. AlphaScreen FBW7–phospho-cyclin E peptide binding, activator screen. F-box/WD repeat-containing protein 7 (Homo sapiens), Q969H0. AID 1259310, 2017. actives 0.13% (n = 650,000); in the data active = normalized activity above about 1.9%;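 also: purified mutant Fbw7 with reduced substrate affinity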
GPR151 ag: activators of human GPR151, primary screen, cell-based, PathHunter beta-arrestin, luminescence; G-protein coupled receptor 151 (Homo sapiens), Q8TDV0; PathHunter beta-arrestin GPR151 cells; activation, % at 11.2 µM; actives 1% (n = 650,000); AID 1508602, 2020; in the data active = activation above about 4.9%;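 also: 0% = median of compound wells and 100% = cells with positive control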
TEAD-YAP inh: TEAD-YAP interaction inhibition, primary screen, TEAD-YAP interaction inhibitor project, luminescence, HEK-TIYL cells; AID 1259422, 2018; actives 1.4% (n = 640,000); inhibition, % at 9.12 µM; TEAD-Gal4/YAP UAS-luciferase luminescence; in the data active = inhibition above about 32%;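 also: 0% = median of test compound wells and 100% = reference inhibitor wells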
Numbers without * were called inactive.

SMILES | MITF inh | FBW7 act | GPR151 ag | TEAD-YAP inh
O=C(Nc1ccc2[nH]ncc2c1)c1cc(O[C@H]2CCNC2)ccn1 | 11 | 0 | 1 | 43*
CC(C)COCc1ccc(O)c2ncccc12 | 59* | -2 | 0 | 22
Cc1nn(-c2ccccc2)c(Cl)c1C(=O)Nc1ccc(C(=O)NCc2cccnc2)cc1 | 25 | 0 | -1 | 39*
O=C(Cn1nnnc1CN1CCCCCC1)N1CCC[C@H]1CO | -13 | 0 | 0 | -1
O=C(NCc1ccncc1)c1ccc2cncc(-c3ccccc3)c2n1 | 4 | 0 | 0 | 71*
O=C(c1cccc(C(=O)N2CCN(Cc3ccccc3)CC2)c1)N1CCN(Cc2ccccc2)CC1 | -4 | 0 | -1 | 16
CCCNc1nc(Nc2ccc(N3CCOCC3)cc2)nc2c1ncn2-c1ccsc1 | 10 | 0 | 4 | 47*
CCCc1cc(C(=O)OC)c(NC(=O)/C=C/C(=O)O)s1 | -1 | 0 | 0 | 37*
COc1ccc(Nc2cc(C)nc3nc(C)nn23)c(OC)c1 | 13 | 0 | -1 | 8
O=C(NC1CCCC1)c1cc(COc2ccc3ncccc3c2)on1 | -4 | 0 | 1 | 40*
CC(C)(C)n1nc2c(c1NC(=O)c1cc([N+](=O)[O-])ccc1Cl)CSC2 | -7 | 0 | 2 | 89*
COc1ccc(CCNc2cc(-c3ccccc3)nc(N)n2)cc1 | 3 | 0 | 0 | 42*
O=[N+]([O-])c1ccc(Cc2noc(COc3cccc4ccccc34)n2)cc1 | 3 | 0 | 1 | 9
COc1ccc(S(=O)(=O)Oc2ccccc2NC(C)=O)c2ccccc12 | 2 | 0 | 0 | 55*
CCc1ccc2c(c1)[C@H]1OCC[C@H]1[C@@H](c1cccs1)N2 | 17 | 0 | 1 | 47*
COc1ccc(N/C=C/C(=O)c2ccccc2)cc1 | 3 | 0 | -8 | 84*
Cc1nc(C)n(-c2ccc(Nc3ncc4ccc(-c5cnn(C)c5)nc4n3)cc2)n1 | 2 | 0 | 0 | 72*
Clc1ccc(-c2cc3nc4c(c(N5CCNCC5)n3n2)CCC4)cc1 | -4 | 0 | 0 | 7
COc1cc(OC)c(OC)cc1/C=C/c1nc2cc3ccccc3cc2c(=O)n1-c1ccc(F)cc1 | 5 | 0 | 4 | -4
O=C1NN(c2ccc(I)cc2)C(=O)/C1=C\c1ccccc1O | 54* | 0 | -1 | 0
O=C(NC1CCCC1)c1ccc2nc(-c3ccccc3)c(-c3ccccc3)nc2c1 | -8 | 0 | -1 | -3
Cc1c(C(=O)NCc2ccc(Cl)cc2)sc2ncnc(N3CCN(c4ccccn4)CC3)c12 | 12 | 0 | 1 | 3
COc1ccc2nc3sc4c(SCC(=O)Nc5cc(C)on5)ncnc4c3cc2c1 | 9 | 0 | -1 | 0
O=C1NC(=S)S/C1=C/c1cc(Br)c(Br)o1 | 51* | -1 | -1 | -2
CCOC(=O)Nc1ccc(Cc2ccc(NC(=O)OCC)cc2)cc1 | -4 | 0 | 1 | 33*
SMILES | MITF inh | FBW7 act | GPR151 ag | TEAD-YAP inh
CCOC(=O)c1c(NC(=O)c2cccc(OC(C)C)c2)sc2c1CCCC2 | 18 | 0 | -1 | -5
COc1ccc(Nc2cc(N3CCCCC3C)c3noc4c3c2C(=O)c2ccccc2-4)cc1 (centres undefined) | 51* | -1 | -2 | 25
O=C(Cc1ccccc1)c1ccc(O)cc1O | 12 | 0 | 1 | -5
Cc1ccc(CC2SC(N3CCN(c4cccc(C)c4)CC3)=NC2=O)cc1 (centres undefined) | 6 | 0 | -1 | 0
COc1ccccc1/C(C)=N/Nc1ncc(C(F)(F)F)cc1Cl | 3 | 0 | 0 | -9
Cc1nc2c(ccc3nc(NC(=O)c4ccco4)sc32)s1 | 19 | 0 | -2 | 50*
Oc1cccc2ccc(/C=C/c3ccc4c(c3)OCO4)nc12 | 6 | 0 | -5 | 80*
CC(=O)Oc1ccccc1/C=C/c1nc2ccccc2c(=O)o1 | 17 | 0 | -9 | 59*
O=C1CCCN1CCCNc1nc(Nc2ccc3ncccc3c2)nc2c1ncn2-c1ccsc1 | 11 | 0 | 0 | 52*
